Records with an inconclusive call do not appear. Where a call stands in place of a potency, no number is given. Calls of active or inactive are those of the source. Calls come from the whole dose curve.

A short description of the assay: cAMP Responsive Elements (CRE) small molecule agonists, cell-based qHTS assay (AID 1963590). The note with it: CRE-bla HEK293T, beta-lactamase FRET ratio, 3 h; series mostly up to 92.4 µM. The text has this:
U.S. Tox21 Program National Center for Advancing Translational Sciences [NCATS] Division of Preclinical Innovation [DPI] U.S. Environmental Protection Agency [EPA] National Institutes of Environmental Health Sciences [NIEHS] National Toxicology Program [NTP] U.S. Food and Drug Administration [FDA] Tox21 Assay Overview: CREB (cyclic-AMP Responsive Element Binding Protein) is a cellular transcription factor. It binds to certain DNA sequences called cAMP Responsive Elements (CRE) and regulates the transcription of the genes. […] This cell line can be used to find agonists/antagonists of the cyclic AMP signaling pathway. The activation of the report gene under culture conditions can be detected by fluorescence intensity. This cell line has been used to screen the Tox21 10K compound library to identify agonists that induce oxidative stress.
Tox21 Assay Protocol Summary: CRE-bla Hek 293T cells were suspended in assay medium (DMEM containing 10% dialyzed FBS, 0.1 mM NEAA, 1 mM sodium pyruvate and 25 mM HEPES) and dispensed at 2,000 cells/5 uL /well into 1536-well black wall/clear bottom plates using a Multidrop Combi (ThermoFisher Scientific, Waltham, MA) dispenser. After the assay plates were incubated at 37 C/5% CO2 for 18 hrs, 23 nL of compounds dissolved in DMSO, positive controls or DMSO only was transferred to the assay plate by a pintool workstation (Kalypsys, San Diego, CA). After the plates were incubated at 37 C/5% CO2 for 3 hrs, 1 uL of LiveBLAzer B/G FRET substrate (Invitrogen, Carlsbad, CA) was added to each well using Bioraptr Flying Reagent Dispenser (FRD, Aurora Discovery, San Diego, CA). The plates were incubated at room temperature for 2 h.
A general note: qHTS replaces the single test concentration by a dilution series.
In the case of `CC(C)(C)c1ccc(O)c(O)c1`, the Potency entry is “inactive”. Take `CCOc1ccccc1OCC`: the Potency entry was “inactive”. Under `CCSC(=O)N(CC(C)C)CC(C)C` stands “inactive”; under `O=C(OCCOCCO)c1ccccc1Nc1cccc(C(F)(F)F)c1`, “inactive”. As for `COCCOCCOCCOCCO`, the Potency result was “inactive”. Under `CC(=O)NC(Cc1ccccc1)C(=O)O` (stereo not given) stands “inactive”; under `CCOC(=O)CC(C(C)=O)C(C)=O`, “inactive”.

For `COc1ccccc1NC(=O)CC(C)=O`, the Potency entry is “inactive”. For `O=C1CCC(=O)O1`, the Potency entry was “inactive”. Under `CC1CNCC(C)O1` (stereo not given) stands “inactive”; under `CCCCCCCCCCCCCCCC(=O)NCCO`, “inactive”. Under `CC(C)CC(=O)OCc1ccccc1` stands “inactive”. `CC12CC3CC(C)(C1)CC(N)(C3)C2`: the Potency result is “inactive”. With `C=CC(=O)OCCOC(=O)C=C`, the Potency result was “inactive”. In the case of `C/C=C/C(=O)O`, the Potency entry was “inactive”. `CCC1CCCCC1`: the Potency result was “inactive”.

As to `CC1(C)COCN1`, the Potency result was “inactive”.

For `COc1cc(/C=C/C(N)=O)cc(OC)c1OC`, the Potency entry was “inactive”.

`C[C@@H]1CCC[C@H](C)N1CCCC(O)(c1ccccc1)c1ccccn1` (stereo not given in full): the Potency result is “inactive”.

Consider `O=C(O)c1cc(=O)c2c(OCC(O)COc3cccc4oc(C(=O)O)cc(=O)c34)cccc2o1`, for which the Potency result was “inactive”. Under `COC(=O)/C=C/c1ccccc1` stands “inactive”; under `COc1ccc2cc(C=O)ccc2c1`, “inactive”; under `CCCCSCCCC`, “inactive”. As to `O=C(O)c1ccc(OCCN2CCCCC2)cc1`, the Potency result is “inactive”. Under `CC(C)NC(=O)c1ccccc1N` stands “inactive”; under `CCCCC1CCC(=O)O1` (stereo not given), “inactive”. Under `C=CC(=O)OCCN(CC)CC` stands “inactive”; under `C[C@]12CCC(=O)C=C1CC[C@@H]1[C@@H]2[C@@H](O)C[C@@]2(C)[C@H]1CC[C@]2(O)C(=O)CO`, “inactive”. Under `CCN(CC)c1ccc(C=O)c(O)c1` stands “inactive”; under `C=C(C)C(=O)OCCC(F)(F)C(F)(F)C(F)(F)C(F)(F)C(F)(F)C(F)(F)F`, “inactive”; under `C[Si](C)O[Si](C)(C)O[Si](C)(C)O[Si](C)C`, “inactive”.

Turning to `O=S(=O)(O)c1cccc(S(=O)(=O)O)c1`, the Potency entry is “inactive”. Consider `CCCOC(=O)C(C)O` (stereo not given), for which the Potency result is “inactive”. Under `CC(=O)Nc1ccc(N=Nc2cc(C)ccc2O)cc1` stands “inactive”; under `NS(=O)(=O)c1cc2c(cc1Cl)NC(C1CC3C=CC1C3)NS2(=O)=O` (stereo not given), “inactive”; under `O=[N+]([O-])c1ccccc1CCO`, “inactive”. `O=C(O)CONC(=O)c1ccccc1`: the Potency entry was “inactive”. As for `COc1nc(C)nc(NC(=O)NS(=O)(=O)c2ccccc2OCCCl)n1`, the Potency result was “inactive”.

As for `COc1ccc2nc(N)sc2c1`, the Potency result was “inactive”. On to `Cc1occc1SSc1ccoc1C`, for which the Potency entry was “inactive”.
